Source: PubChem BioAssay (NCATS)
Values joined by “and” are separate entries in the source; they are usually repeats but may differ in a detail not shown here. Equal values may be shown once. Records with an inconclusive call do not appear. Unmarked numbers belong to inactive results. Active and inactive are the calls of the source. Calls come from the whole dose curve; as a rule, active = well fitted curve in the direction sought with a large enough effect; inconclusive = small, poorly fitted or top-dose-only effect, or another doubt; inactive = no such curve, though single readings can be large or run the other way.
% is set by controls: 0 for no effect and ±100 for the full control effect; potency is the fitted concentration of half-maximal effect.

Assay: qHTS Assay for Identifying Gametocytocidal Compounds (AID 743244);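 for max response: actives lower the fluorescent signal which means gametocytes are killed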
Settings: P. falciparum 3D7 stage III-V gametocytes, alamarBlue, 72 h; max response: stronger effect = lower value
Outline: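 In this qHTS viability screen, late-stage 3D7 gametocytes are incubated with compound for 72 h, then with alamarBlue for 24 h; reduced resorufin fluorescence marks killing.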
In the case of C[C@]12CCC(=O)C=C1C=C[C@@H]1[C@@H]2CC[C@@]2(C)[C@H]1CC[C@@]2(O)CCC(=O)O, the max response is reported as 16.5%.
With CCN1C[C@]2(COC)[C@H](O)C[C@H](OC)[C@@]34[C@@H]5C[C@@]6(O)[C@H](OC(=O)c7ccccc7)[C@@H]5[C@@](OC(C)=O)([C@@H]([C@H](OC)[C@H]23)[C@@H]14)[C@@H](O)[C@@H]6OC the max response was -5.96%.
CC1CCC(C(C)C)C(OC(=O)c2ccccc2N)C1 (stereo not given) gave a max response of 9.28%.
With Cc1cc(C)cc(C(=O)OC2C[C@H]3CC[C@@H](C2)N3C)c1 (stereo not given in full) the max response was 23%.
C[N+]1(C)[C@@H]2CC[C@H]1CC(OC(=O)c1c[nH]c3ccccc13)C2 (stereo not given in full) showed a max response of 8.77%.
CC(Cc1ccccc1)NC=O (stereo not given) gave a max response of -3.98%.
In the case of CCCCCCCCCC(=O)O[C@H]1CC[C@H]2[C@@H]3CCC4=CC(=O)CC[C@]4(C)[C@H]3CC[C@]12C, the max response is reported as 4.27%.
With CNC(=O)Oc1ccccc1C(=O)Nc1ccccc1 the max response was 8.96%.
Work on CCC1C(C)=NN=C(c2ccc(OC)c(OC)c2)c2cc(OC)c(OC)cc21 (stereo not given) yielded a max response of 2.95%.
NCC(O)c1cccc(O)c1 (stereo not given) showed a max response of 13.2%.
Work on CCCC(C)(COC(N)=O)COC(=O)NC1CC1 (stereo not given) yielded a max response of 6.87%.
With CN1CCCC(=C(c2cccs2)c2cccs2)C1 the max response was -3.64%.
Work on CC(=O)OCC(=O)[C@H]1CC[C@H]2[C@@H]3CC[C@H]4C[C@H](O)CC[C@]4(C)[C@H]3C(=O)C[C@]12C yielded a max response of 11.4%.
In the case of C[C@]12CC[C@H]3[C@@H](CCC4=C(O)C(=O)CC[C@@H]43)[C@@H]1CC[C@@H]2OC(=O)CCC1CCCC1, the max response is reported as -3.51%.
Work on ClC1=C(Cl)[C@]2(Cl)[C@@H]3[C@H]4C[C@H]([C@@H]5O[C@H]45)[C@@H]3[C@@]1(Cl)C2(Cl)Cl yielded a max response of 19.8%.
In the case of CNC(C)C(O)c1ccc(O)cc1 (stereo not given), the max response is reported as -4.84% and 8.32%.
For CNC(=O)OCC[N+](C)(C)C, the max response was -1.58%.
COc1cc2c(cc1OC)[C@@]13CCN4CC5=CCO[C@H]6CC(=O)N2[C@H]1[C@H]6[C@H]5C[C@H]43 gave a max response of 18.6%.
For [H+].[H+].[Hg+2].[O-]B([O-])[O-].[c-]1ccccc1, the Potency was 3.55 µM (active).
In the case of OC(c1ccccc1)(c1ccccc1)C1CN2CCC1CC2 (stereo not given), the max response is reported as -14.7%.
With CC[N+](C)(CC)CCOC(=O)C(O)(c1ccccc1)c1ccccc1 the max response was 11.5%.
C[C@]12CC[C@H]3[C@@H](CC[C@@]45O[C@@H]4C(O)=C(C#N)C[C@]35C)[C@@H]1CC[C@@H]2O gave a max response of -8.72%.
With O=C1CCCCC1CN1CCCCC1 (stereo not given) the max response was -0.825%.
CC(N)Cc1ccc(O)cc1 (stereo not given) gave a max response of 1.03%.
CC[C@H]1[C@@H]2C[C@H]3[C@@H]4N(C)c5ccccc5[C@]45C[C@@H](C2[C@H]5O)N3[C@@H]1O (stereo not given in full) showed a max response of 7.56%.
Molecule C[C@@H](CO)NC(=O)[C@@H]1C=C2c3cccc4[nH]cc(c34)C[C@H]2N(C)C1 has a max response of -6.08%.
O=C(CCl)c1ccc(Oc2ccc(C(=O)CCl)cc2)cc1 gave a max response of 0.618%.
Work on FC(F)OC(F)(F)C(F)Cl (stereo not given) yielded a max response of -4.54%.
For O=P(O)(O)C(Cl)(Cl)P(=O)(O)O, the max response was -3.79% and -4.92%.
COC(=O)[C@@H]1[C@H]2CC[C@@H](C[C@H]1OC(=O)c1ccccc1)N2C gave a max response of 5.25%.
For CCCCCCC(=O)O[C@H]1CC[C@H]2[C@@H]3CC[C@H]4CC(=O)C=C(C)[C@]4(C)[C@H]3CC[C@]12C, the max response was 7.58%.
CC(C)CCC(=O)O[C@H]1CC[C@H]2[C@@H]3CCC4=CC(=O)CC[C@]4(C)[C@H]3CC[C@]12C showed a max response of 13.7%.
For CN1C2CCC1CC(OC(c1ccccc1)c1ccc(Cl)cc1)C2 (stereo not given), the Potency was 17.8 µM (active).
With [2H]C([2H])([2H])[C@H](N)Cc1ccccc1 the max response was 14.3%.
In the case of C[C@]12CC[C@H](O)C[C@H]1CC[C@@H]1[C@@H]2CC[C@]2(C)[C@@H](c3ccc(=O)oc3)C[C@H]3O[C@]132, the max response is reported as 10.6%.
CO[C@H]1[C@@H](O)C[C@H](O[C@H]2[C@@H](O)C[C@H](O[C@H]3[C@@H](O)C[C@H](O[C@H]4CC[C@@]5(C)[C@H](CC[C@@H]6[C@@H]5C[C@@H](O)[C@]5(C)[C@@H](C7=CC(=O)OC7)CC[C@]65O)C4)O[C@@H]3C)O[C@@H]2C)O[C@@H]1C showed a max response of -9.7%.
For C[C@@H]([C@H](O)c1ccccc1)N(C)C, the max response was 8.71%.
For CCCC(=O)OC(C(Cl)(Cl)Cl)P(=O)(OC)OC (stereo not given), the max response was -0.455%.
Work on CCC1(CC)C(=O)NC(=O)N(C)C1=O yielded a max response of -12.2%.
NCC[C@H](O)C(=O)N[C@@H]1C[C@H](N)[C@@H](O[C@H]2O[C@H](CN)[C@@H](O)[C@H](O)[C@H]2N)[C@H](O[C@@H]2O[C@H](CO)[C@@H](O)[C@H]2O)[C@H]1O gave a max response of 16.1%.
